From PubChem
ELG1 DNA repair: inhibitors of ELG1-dependent DNA repair in HEK293T cells; HEK293T ELG1-luciferase reporter, luminescence, 16 h; DNA damage induced by 5-fluorouridine; Potency, µM (series often up to 46.1 µM), for the others: at the highest dose activity change, negative = inhibition, hits mostly inhibitors; 2.3% of 330,000 active; further: potency means the concentration at half of the fitted maximal effect; nearly all actives have a fitted effect of over 55% in size
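Quantitative HTS, concentration-response format. 2,000 cells/well co-treated with 5-fluorouridine and compound, 16 hr in 5% CO2 at 37 °C; ONE-Glo luminescence read after 30 min.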
IL1B secr inh: blocks inflammasome-driven IL-1 beta release; THP-1 LPS/ATP IL-1B secretion, AlphaLISA, 16 h; stronger effect = lower value; activity change, % at 57.5 µM; 4.7% of 360,000 active; AID 743279; in the data active means activity change below about -50%; inconclusive means mostly about -30% to -49%
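THP-1 cells pretreated 1 hr with compounds (up to 57.5 uM final), then stimulated with LPS (250 ng/mL final) plus ATP (1.25 mM final); secreted IL-1B measured by AlphaLISA after 16 hr, decreased signal indicating inhibition.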
TDP1 cell noCPT: qHTS for Inhibitors of human tyrosyl-DNA phosphodiesterase 1 (TDP1): qHTS in cells in absence of CPT; DT40 Tdp1-/- hTDP1 cells, no CPT, ATP luminescence, 48 h; Potency, µM (series often up to 46.2 µM), without a hit: at the highest dose activity change, negative = growth inhibition, actives largely listed as inhibitors; 15% of 420,000 active; AID 686978, 2013; further: potency means the concentration at half of the fitted maximal effect; nearly all actives have a fitted effect of over 55% in size
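Growth of hTDP1-complemented DT40 Tdp1-knockout cells is measured by ATP luminescence after at least 48 hr compound exposure at 37 °C, with DMSO substituting for the 20 nM CPT used in the parallel screen.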
TDP1 cell CPT: DT40-hTDP1 cell growth loss with CPT. chicken DT40 Tdp1-/-;hTDP1 cells + 20 nM CPT, ATP luminescence, 48 h. Potency, µM (series often up to 46.2 µM), for the others: at the top dose activity change, negative = growth inhibition, most hits filed as inhibitors. 12% of 420,000 active. AID 686979; further: potency means the concentration at half of the fitted maximal effect; nearly all actives have a fitted effect of over 55% in size
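Cell growth measured by CellTiter-Glo luminescence after a minimum 48 h, 37 C compound exposure with 20 nM CPT in Tdp1-knockout DT40 cells stably expressing hTDP1, seeded 400/well; qHTS titration format.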
VP16 counter: Gal4-VP16 reporter inhibition counter-screen; Potency, µM (top dose mostly 53.6 µM), for the others: top-dose activity, negative = inhibition, hits mostly inhibitors; AID 2546; 3.5% of 310,000 active; Drosophila S2 Gal4-VP16 UAS-luciferase, luminescence, 20 h;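 further: Gal4-VP16 expression switched on by copper sulfate through the metallothionein promoter; potency means the concentration at half of the fitted maximal effect; nearly all actives have a fitted effect of over 50% in size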
RORg inh: blocks mouse ROR gamma transcriptional activity. Drosophila S2 Gal4-RORgamma UAS-luciferase reporter, 20 h. 5.4% of 310,000 active. P51450. AID 2551. Potency, µM (doses to about 53.6 µM), inactives show top-dose activity change, negative = inhibition, hits mostly inhibitors; further: potency means the concentration at half of the fitted maximal effect; nearly all actives have a fitted effect of over 60% in size
Target sequence (P51450 whole entry, looked up, the tested form may be a part): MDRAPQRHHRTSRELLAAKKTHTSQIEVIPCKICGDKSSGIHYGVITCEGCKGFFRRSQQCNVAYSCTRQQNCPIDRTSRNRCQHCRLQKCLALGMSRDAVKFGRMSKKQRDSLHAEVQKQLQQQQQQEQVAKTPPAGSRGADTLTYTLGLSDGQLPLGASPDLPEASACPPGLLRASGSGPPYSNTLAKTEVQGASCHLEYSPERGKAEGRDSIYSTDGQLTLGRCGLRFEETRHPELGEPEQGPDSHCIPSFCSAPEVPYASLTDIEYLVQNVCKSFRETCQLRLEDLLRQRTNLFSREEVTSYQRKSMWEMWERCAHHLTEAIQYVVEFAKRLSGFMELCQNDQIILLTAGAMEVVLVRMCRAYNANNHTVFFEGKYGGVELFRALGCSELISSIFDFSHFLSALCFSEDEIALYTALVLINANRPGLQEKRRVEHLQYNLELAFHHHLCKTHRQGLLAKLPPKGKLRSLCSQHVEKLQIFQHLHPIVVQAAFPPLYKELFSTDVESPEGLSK
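Drosophila Schneider cells stably carrying a metallothionein-driven Gal4 DBD–ROR gamma fusion and a UAS-Photinus luciferase reporter were exposed to compound for 1 hr, then induced with copper sulfate (700 uM final) for 20 hr at ambient temperature before luminescence reading.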
* hit, by the source's call; i = inactive; ? = inconclusive; . = no result shown; ! = repeats disagree; [ ] = remark or other dose. Compounds with a hit are over-represented: about 21% of the library has one in this group of screens. Unless noted, the call rests on the fitted dose curve; in most records, active means well fitted curve in the direction sought with a large enough effect; inconclusive means small, poorly fitted or top-dose-only effect, or another doubt; inactive means no such curve, though single readings can be large; an effect the other way counts as inactive or inconclusive. On the % scale 0 is the no-effect control and ±100 the full control effect.

SMILES	ELG1 DNA repair	IL1B secr inh	TDP1 cell noCPT	TDP1 cell CPT	VP16 counter	RORg inh
COc1cccc(C(=O)N2c3ccccc3Sc3ccccc32)c1	-2%	-11	16µM*	12µM*	-5%	14%
CCCOc1ccc(F)cc1-c1cc(C(=O)NCc2cccs2)[nH]n1	.	?	7.3µM*	23µM*	.	.
Cc1c(Cl)cccc1NC(=O)c1ccc2snnc2c1	.	.	-28%	-1%	.	.
CC1(C(=O)NCC(F)(F)F)CCN1C(=O)Cc1ccc(-c2ccccc2)cc1 (stereo not drawn)	.	6	?	15µM*	.	.
COc1ccc(C(=O)c2[nH]c(N)c(C(=O)NCCc3c[nH]c4ccccc34)c2-c2c(F)cccc2Cl)cc1	.	-9	15µM*	16µM*	.	.
CCN1CCCc2cc(CN(CCN3CCOCC3)C(=S)Nc3cc(F)cc(F)c3)ccc21	-12%	-13	21µM*	?	1%[10 µM]	7.1µM*
O=C1C(=O)N(CCCn2ccnc2)C(c2ccc([N+](=O)[O-])cc2)/C1=C(\O)c1ccc2c(c1)OCCO2 (stereo not drawn)	17%	-13	-26%	-3%	.	.
O=C(/C=C/c1cccc([N+](=O)[O-])c1)N1CCOCC1	19%	-12	-11%	-4%	-7%	18%[10 µM]
Cc1ccc2c(c1)c1c(n2CC(O)Cn2c(C)nc3ccccc32)/C(=N\O)CCC1 (stereo not drawn)	-7%	-3	23µM*	23µM*	-4%[0.365 µM]	-7%
COc1ccc(CCCC(=O)N/N=C/c2cccc(OC)c2O)cc1C	-5%	73	1.6µM*	1.8µM*	0.13µM*	0.22µM*
COc1ccccc1-c1noc(CCC(=O)Nc2cccc(C(F)(F)F)c2)n1	?	30	?	?	-4%	-22%
CCCCSc1nc(C)cc(NC(=S)Nc2ccc(OC)cc2)n1	1%	55	-28%	-15%	3.5µM*	1.3µM*
O=C(CSc1nc2c([nH]c3ccccc32)c(=O)n1-c1ccccc1)N1CCCCC1	.	.	-4%	0%	.	.
COc1ccc([C@H]2C[C@H](n3cc(COC(=O)c4ccccc4)nn3)[C@@H](O)CN2C(=O)c2cccs2)cc1	.	5	3%	6%	.	.
CCOC(=O)Sc1nc2ncncc2[nH]1	.	-10	4%	5%	.	.
CCOc1ccc2nc(CN3CCN(Cc4ccsc4)C(CCO)C3)ccc2c1 (stereo not drawn)	4%	-6	18µM*	?	2%	-19%
CC1Nc2nc(N(C)C)[nH]c(=O)c2NC1C (stereo not drawn)	4%	31	?	26µM*	-4%	-2%
O=C(c1ccoc1)N1CCC2(CC1)Oc1ccc(Cl)cc1C(=O)C21CC(c2ccc(Cl)cc2)=NO1 (stereo not drawn)	?	?	?	21µM*	-8%	6%
Cc1cccc(/C=C2\Sc3ccc(C(=O)N4CCC(C)CC4)cc3N(C)C2=O)c1	-13%	-54*	?	?	-3%	-6%
CCCNC(=S)Nc1ccc(Cl)cc1C	-5%	3	-12%	-2%	?	7.1µM*
CC1(C(=O)NCc2cccc(C(F)(F)F)c2)CCN1Cc1ccc(-c2ccccc2)o1 (stereo not drawn)	.	-19	?	?	.	.
O=C(COc1ccccc1)N[C@@H]1c2ccccc2CC[C@H]1OCc1ccccc1	?	-10	26µM*	?	.	.
Cc1ccc2nc(CN3CCN(S(=O)(=O)c4ccccc4)CC3)oc2c1	.	.	-24%	-26%	.	.
O=C(Cc1cccs1)Nc1nc(-c2ccccc2)cs1	-13%	-70*	8.2µM*	23µM*	23%	?
O=c1ccc(/C=C/c2ccccc2)nn1Cc1ccccc1	-6%	-20	-27%	-21%	15%	18%
SMILES	ELG1 DNA repair	IL1B secr inh	TDP1 cell noCPT	TDP1 cell CPT	VP16 counter	RORg inh
COC(=O)[C@H](Cc1ccccc1)NC(=O)O[C@@H]1C(=O)c2cc(OC)ccc2O[C@H]1c1ccc(OC)c(Br)c1	2.9µM*	.	.	.	1%	-6%
S=C(NCCCc1ccccc1)NC1CCCCC1	?	-89*	?	?	7.1µM*	4.5µM*
Cc1ccc(NC2c3ccccc3C(=O)N2c2cccnc2)cc1 (stereo not drawn)	5%	76	4%	7%	0%	8%
CCOC(=O)N1CCN(CC(=O)Nc2ccc(Oc3ccccc3)cc2)CC1	?	-64*	?	?	5%	3%
C[C@@]12C(=O)N(c3cccc(Cl)c3)C(=O)N1[C@@H]1c3ccccc3OC[C@@H]1[C@H]2c1ccccc1	-2%	13	?	?	.	.
CC1(C(=O)NS(=O)(=O)c2ccc(C#N)cc2)CCN1C(=O)Cc1cccc2ccccc12 (stereo not drawn)	.	14	-1%	-14%	.	.
CCOC(=O)[C@]12CCC=C1N(Cc1ccc3c(c1)OCO3)C(=O)[C@H](CC(=O)N1CCOCC1)C2	.	15	-3%	-14%	.	.
O=C(C[n+]1c2ccccc2cc2ccccc21)c1ccc(F)cc1	.	.	10µM*	?	.	.
CCOC(=O)N1CCN(Cc2c(F)cccc2Cl)CC1	10%	15	-17%	?	9%	2%
COc1ccccc1N1CCN(C(=O)c2sc3nc4n(c(=O)c3c2C)CCC4)CC1	?	-3	7%	1%	-1%	3%
N#CC(=C(O)COC(=O)Cc1c[nH]c2ccccc12)c1nc2ccccc2[nH]1	.	40	?	2%	.	.
Cc1ccc(C2c3[nH]c4ccccc4c3CCN2C(=O)CCC2CCCC2)cc1 (stereo not drawn)	.	.	?	16µM*	.	.
Cc1nn(-c2ccc(F)cc2)c(Cl)c1C(=O)N(C)CC(=O)Nc1cccc(F)c1	?	-52*	15µM*	?	.	.
COc1cc2c(cc1OC)-c1cc(OCc3ccccc3Cl)nc(=O)n1CC2	16µM*	-26	?	?	-4%	-1%
CCc1ccc(NC(=O)CSc2nc3ccccc3nc2N2CCCCC2)cc1	?	32	10µM*	?	-13%	-1%
COCc1cc(C)nc2sc(C(=O)Nc3cc(C)ccc3F)c(N)c12	.	.	?	-14%	.	.
O=C(C[n+]1ccncc1)c1ccc2ccccc2c1	.	.	?	-14%	.	.
